The text below walks through data of PubChem BioAssay (NCATS).

For test [1], the target named is ATP-dependent 6-phosphofructokinase (Trypanosoma brucei brucei) (UniProt O15648). In words: qHTS Assay to Find Inhibitors of T. brucei phosphofructokinase: hit validation (AID 492961).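 Note: luminescence reports ADP formed as PFK phosphorylates fructose-6-phosphate with ATP; % is set by controls: 0 for no effect and ±100 for the full control effect.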 In a few lines: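 Compounds titrated; %activity normalized to 0x and 1x enzyme controls, curve-fitted. Readout: ADP-Glo luminescence after 45 min room-temperature reaction of 1.25 nM PFK, 0.1 mM ATP, 0.5 mM F6P, pH 8.0.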
Chain of ATP-dependent 6-phosphofructokinase (Trypanosoma brucei brucei) (O15648 whole entry, looked up): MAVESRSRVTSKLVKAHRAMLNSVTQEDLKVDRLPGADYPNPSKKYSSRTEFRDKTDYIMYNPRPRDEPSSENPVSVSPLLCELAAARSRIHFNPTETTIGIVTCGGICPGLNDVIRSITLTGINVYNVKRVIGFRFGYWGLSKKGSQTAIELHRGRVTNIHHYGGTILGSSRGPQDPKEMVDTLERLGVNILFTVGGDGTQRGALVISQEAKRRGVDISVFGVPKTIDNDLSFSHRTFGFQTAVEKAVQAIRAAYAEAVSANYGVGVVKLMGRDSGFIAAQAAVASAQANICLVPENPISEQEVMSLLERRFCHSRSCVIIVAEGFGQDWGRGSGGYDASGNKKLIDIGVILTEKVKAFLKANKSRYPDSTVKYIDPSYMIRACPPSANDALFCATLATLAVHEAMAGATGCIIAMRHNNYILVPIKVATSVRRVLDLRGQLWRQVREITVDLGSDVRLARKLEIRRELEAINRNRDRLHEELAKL
(qHTS replaces the single test concentration by a dilution series.)

Test [2] is described as follows: qHTS profiling for inhibitors of Plasmodium falciparum proliferation (AID 504749).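 For activity, negative = inhibition: 0% = DMSO vehicle and full inhibition = artemisinin control.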 For all read-outs here: nearly all actives have a fitted effect of over 60% in size. Note: potency is the fitted concentration of half-maximal effect. To be noted: P. falciparum in erythrocytes, SYBR Green DNA, 72 h; for activity, negative = inhibition: at 28.7 µM (top of the series). In a few lines: (§1)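 Each compound contacts P. falciparum-infected red blood cells for 72 h at 37 C; lysis buffer (Tris, EDTA, saponin, Triton X, SYBR Green I) is added and fluorescence measured next morning; values normalized to controls.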

The subject of the next test is 3D7. The test is described as above. Conditions: P. falciparum in erythrocytes, SYBR Green DNA, 72 h; series mostly up to 28.7 µM. Put shortly:
as §1

For the next test, the system named is ATS189. The description is as above. Conditions: P. falciparum in erythrocytes, SYBR Green DNA, 72 h; series mostly up to 28.7 µM. In a few lines: as §1
The next test has as its system CP185. The test is described as above. Conditions: P. falciparum in erythrocytes, SYBR Green DNA, 72 h; series mostly up to 28.7 µM. Put shortly: as §1
The test system of the next test is CP191. The description is as above. Conditions: P. falciparum in erythrocytes, SYBR Green DNA, 72 h; series mostly up to 28.7 µM. In a few lines: as §1
The subject of another test is CP194. The test is described as above. Conditions: P. falciparum in erythrocytes, SYBR Green DNA, 72 h; series mostly up to 28.7 µM. In a few lines: as §1
The subject of another test is CP217. The description is as above. To be noted: P. falciparum in erythrocytes, SYBR Green DNA, 72 h; series mostly up to 28.7 µM. In a few lines: as §1
The subject of the next test is CP252. Described as above. To be noted: P. falciparum in erythrocytes, SYBR Green DNA, 72 h; series mostly up to 28.7 µM. In a few lines: as §1
The test system of the next test is CP265. Described as above. To be noted: P. falciparum in erythrocytes, SYBR Green DNA, 72 h; series mostly up to 28.7 µM. In a few lines:
as §1

A further test has as its system CP269. The description is as above. To be noted: P. falciparum in erythrocytes, SYBR Green DNA, 72 h; series mostly up to 28.7 µM. Put shortly:
as §1

For the next test, the system named is CP286. The description is as above. To be noted: P. falciparum in erythrocytes, SYBR Green DNA, 72 h; series mostly up to 28.7 µM. In a few lines: as §1
The next test has as its system Dd2. Described as above. Conditions: P. falciparum in erythrocytes, SYBR Green DNA, 72 h; series mostly up to 28.7 µM. In a few lines:
as §1

The subject of the next test is ECU. Described as above. To be noted: P. falciparum in erythrocytes, SYBR Green DNA, 72 h; series mostly up to 28.7 µM. In a few lines:
as §1

In another test the test system is CP192. The test is described as above. To be noted: P. falciparum in erythrocytes, SYBR Green DNA, 72 h; series mostly up to 28.7 µM. In a few lines: as §1
The test system of the next test is CP211. The description is as above. Conditions: P. falciparum in erythrocytes, SYBR Green DNA, 72 h; series mostly up to 28.7 µM. In a few lines:
as §1

The next test deals with CP238. The description is as above. To be noted: P. falciparum in erythrocytes, SYBR Green DNA, 72 h; series mostly up to 28.7 µM. In a few lines: as §1
The subject of a further test is CP262. The description is as above. Conditions: P. falciparum in erythrocytes, SYBR Green DNA, 72 h; series mostly up to 28.7 µM. Put shortly: as §1
For the next test, the system named is CP329. Described as above. Conditions: P. falciparum in erythrocytes, SYBR Green DNA, 72 h; series mostly up to 28.7 µM. In a few lines:
as §1

For the next test, the system named is FAB9. Described as above. Conditions: P. falciparum in erythrocytes, SYBR Green DNA, 72 h; series mostly up to 28.7 µM. Put shortly:
as §1

Inconclusive results are not listed. Values without a mark were called inactive. Activity calls are given as the source filed them. Calls come from the whole dose curve; as a rule, active = well fitted curve in the direction sought with a large enough effect; inconclusive = small, poorly fitted or top-dose-only effect, or another doubt; inactive = no such curve, though single readings can be large; an effect the other way counts as inactive or inconclusive.

On to `Clc1ccc(CS[C@@H](Cn2ccnc2)c2ccc(Cl)cc2Cl)cc1`, for which the Potency entry in test [1] was “inactive”. Moreover, the Potency in [2] (parasite line A) was 3.16 µM (active); in test [2] (parasite line B) it was 2.24 µM (active); in the test on 3D7, 2.82 µM (active); with ATS189, 3.16 µM (active); in the test with CP185 it was 3.98 µM (active); in the test on CP191, 3.55 µM (active). For the same compound, the Potency with CP194 is 5.1 µM (active); with CP217, 3.16 µM (active); in the test with CP252, 3.98 µM (active); in the test on CP265 it was 3.16 µM (active); in the test on CP269, 6.42 µM (active); with CP286 it was 3.55 µM (active). Moreover, the Potency is 4.47 µM (active) in the test on Dd2 and 1.78 µM (active) with ECU.
On to `CCCSS/C(CCO)=C(/C)N(C=O)Cc1cnc(C)nc1N`, for which the Potency entry (in test [1]; in the test on 3D7; in the test with ATS189; with CP185; in the test with CP191; in the test with CP192) was “inactive” throughout. Also, the Potency entry in the test on CP194, with CP211, in the test with CP217, in the test with CP238, in the test on CP252 and in the test with CP262 was “inactive” each time. The Potency result in the test on CP265, with CP269, in the test with CP286, with CP329, in the test with Dd2 and with ECU was “inactive” in each case. Further, in the test with FAB9, the Potency result is “inactive”. Further, the activity, negative = inhibition is -20.8% in test [2] (parasite line A) and -22.2% in test [2] (parasite line B).
For the compound `Cc1cc2nc3c(=O)[nH]c(=O)nc-3n(CC(O)C(O)C(O)COP(=O)(O)O)c2cc1C` (centres undefined), the Potency entry (in test [1]; with 3D7; in the test with ATS189; in the test on CP185; in the test with CP192; in the test with CP194) was “inactive” in each case. Further, the Potency result with CP211, with CP217, in the test on CP238, with CP252, in the test with CP262 and in the test with CP265 was “inactive” throughout. In addition, the Potency entry with CP269, with CP286, with CP329, with Dd2, in the test on ECU and in the test with FAB9 was “inactive” in each case. Further, the figures for the activity, negative = inhibition in test [2] (parasite line A) and in test [2] (parasite line B) were -0.201% and 1.68%, respectively.
For the compound `CCC(=O)O[C@]1(C(=O)CCl)[C@@H](C)CC2C3C[C@H](F)C4=CC(=O)C=CC4(C)[C@@]3(F)C(O)CC21C` (some centres undefined), the Potency result (in test [1]; in the test with FAB9) was “inactive” each time. Further, the Potency in test [2] (parasite line A) was 12.6 µM (active); in test [2] (parasite line B), 11.2 µM (active); in the test with 3D7, 11.2 µM (active); in the test with ATS189, 10 µM (active); in the test with CP185, 11.2 µM (active); in the test with CP191, 7.94 µM (active). The Potency in the test on CP194 is 15.1 µM (active); in the test on CP211, 9.53 µM (active); in the test with CP217 it was 7.94 µM (active); with CP238, 8.91 µM (active); in the test on CP252, 8.91 µM (active); in the test on CP262, 9.53 µM (active). Moreover, the Potency in the test on CP265 is 8.91 µM (active); in the test with CP269, 12 µM (active); in the test with CP286 it was 10 µM (active); in the test on CP329, 15.1 µM (active); in the test on Dd2 it was 7.94 µM (active); in the test with ECU it was 3.55 µM (active).
With `COc1cc(/C=C2\CCC/C(=C\c3ccc(O)c(OC)c3)C2=O)ccc1O`, the Potency entry (in test [1]; in the test with CP262) was “inactive” in each case. For the same compound, the Potency in test [2] (parasite line A) was 11.2 µM (active); in test [2] (parasite line B) it was 10 µM (active); with 3D7 it was 11.2 µM (active); in the test with CP185 it was 11.2 µM (active); with CP191 it was 10 µM (active); with CP211 it was 16.9 µM (active). For the same compound, the Potency in the test with CP217 is 11.2 µM (active); in the test with CP238, 10 µM (active); in the test on CP265, 14.1 µM (active); in the test with CP269 it was 10.7 µM (active); in the test on Dd2, 11.2 µM (active); in the test with ECU, 11.2 µM (active).
As for `CC(C)CCCC(C)C1CC(=O)C2=C3CCC4CC(O)CCC4(C)C3CCC21C` (centres undefined), the Potency entry (in [1]; with ATS189; in the test with CP185; in the test on CP191; in the test on CP192; with CP194) was “inactive” throughout. The Potency entry in the test with CP211, with CP217, in the test on CP238, in the test on CP252, in the test on CP262 and with CP265 was “inactive” in each case. Besides, the Potency result in the test with CP269, in the test with CP329, in the test with ECU and in the test with FAB9 was “inactive” in each case. Moreover, the activity, negative = inhibition in [2] (parasite line A) was 4.35%; in test [2] (parasite line B), -0.553%. In addition, the Potency in the test with Dd2 was 12.6 µM (active).
